{"source": "the supplement of paper PMC4022240", "experiment_in_all_cases": "peptide microarray binding signal (635 nm), min-max normalized on array (fraction of array maximum); higher = stronger binding", "key": {"[1]": {"target": "T1, HaloTag-ATRX ADD domain (163-292)", "T1 chain": "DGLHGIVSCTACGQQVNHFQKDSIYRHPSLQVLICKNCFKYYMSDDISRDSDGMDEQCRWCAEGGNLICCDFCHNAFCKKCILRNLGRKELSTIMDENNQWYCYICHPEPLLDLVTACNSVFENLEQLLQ", "description": "(§1)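 Histone 13-mer peptides were synthesized as cellulose conjugates with a C-terminal 20-atom PEG linker and printed in triplicate on nitrocellulose. The sequence given is the unmodified backbone; PTMs (Kme1/2/3, Kac, Sph/Tph, Rme/Rme2a/Rme2s, Rcit) are listed in the label and the 'peptide modifications' condition. Slides were probed at 4 °C for 1 h with biotin-labelled (HQ)5-HaloTag reader fusions (ATRX-ADD, ING2-PHD) then streptavidin-Alexa647, or with rabbit histone antibodies then anti-rabbit Alexa647. The mean 635 nm signal of the triplicate spots was scaled 0-1 between the lowest and highest values on each array.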"}, "[2]": {"target": "HaloTag-ING2 PHD (mouse Ing2 200-280)", "description": "as §1"}, "[3]": {"target": "anti-H3K4me3 antibody ab8580", "description": "as §1"}, "[4]": {"target": "anti-H3K9me3 antibody ab8898", "description": "as §1"}, "[5]": {"conditions": "peptide region: H2B 7-19, peptide modifications: H2BK11ac H2BK12ac H2BK15ac H2BK16ac, binder concentration: 1:2,000 dilution"}, "[6]": {"conditions": "peptide region: H2B 7-19, peptide modifications: H2BK11ac H2BK12ac H2BK15ac H2BK16ac, binder concentration: 1:10,000 dilution"}, "[7]": {"conditions": "peptide region: H2A 11-23, peptide modifications: H2AT16ph, binder concentration: 1:2,000 dilution"}, "[8]": {"conditions": "peptide region: H2A 11-23, peptide modifications: H2AT16ph, binder concentration: 1:10,000 dilution"}, "[9]": {"conditions": "peptide region: H2B 7-19, peptide modifications: H2BK11ac H2BK12ac H2BS14ph, binder concentration: 1:2,000 dilution"}, "[10]": {"conditions": "peptide region: H2B 7-19, peptide modifications: H2BK11ac H2BK12ac H2BS14ph, binder concentration: 1:10,000 dilution"}, "[11]": {"conditions": "peptide region: H2A 11-23, peptide modifications: H2AK15ac H2AT16ph, binder concentration: 1:2,000 dilution"}, "[12]": {"conditions": "peptide region: H2A 11-23, peptide modifications: H2AK15ac H2AT16ph, binder concentration: 1:10,000 dilution"}, "[13]": {"conditions": "peptide region: H2A 11-23, peptide modifications: H2AK15ac, binder concentration: 1:2,000 dilution"}, "[14]": {"conditions": "peptide region: H2A 11-23, peptide modifications: H2AK15ac, binder concentration: 1:10,000 dilution"}}, "note": "± gives the standard deviation.", "data": [{"binder": "APAPKKGSKKAVT", "note": "[H2B 7-19 A P A P Kac Kac G S Kac Kac A V T]", "values": [{"measurement": "peptide microarray binding signal", "setting": "[1]; peptide region: H2B 7-19, peptide modifications: H2BK11ac H2BK12ac H2BK15ac H2BK16ac, binder concentration: 50 nM", "result": "0.0047 ± 0.00016"}, {"measurement": "peptide microarray binding signal", "setting": "[1]; peptide region: H2B 7-19, peptide modifications: H2BK11ac H2BK12ac H2BK15ac H2BK16ac, binder concentration: 500 nM", "result": "0.00329 ± 0.00049"}, {"measurement": "peptide microarray binding signal", "setting": "[2]; peptide region: H2B 7-19, peptide modifications: H2BK11ac H2BK12ac H2BK15ac H2BK16ac, binder concentration: 10 nM", "result": "0.00555 ± 0.00016"}, {"measurement": "peptide microarray binding signal", "setting": "[2]; peptide region: H2B 7-19, peptide modifications: H2BK11ac H2BK12ac H2BK15ac H2BK16ac, binder concentration: 100 nM", "result": "0.00524 ± 0.00027"}, {"measurement": "peptide microarray binding signal", "setting": "[3]; [5]", "result": "0.000264 ± 1e-05"}, {"measurement": "peptide microarray binding signal", "setting": "[3]; [6]", "result": "0.000742 ± 1.3e-05"}, {"measurement": "peptide microarray binding signal", "setting": "[4]; [5]", "result": "0.000982 ± 5.2e-05"}, {"measurement": "peptide microarray binding signal", "setting": "[4]; [6]", "result": "0.00167 ± 2.8e-05"}]}, {"binder": "RAKAKTRSSRAGL", "note": "[H2A 11-23 R A K A K Tph R S S R A G L]", "values": [{"measurement": "peptide microarray binding signal", "setting": "[1]; peptide region: H2A 11-23, peptide modifications: H2AT16ph, binder concentration: 50 nM", "result": "0.0047 ± 9.3e-05"}, {"measurement": "peptide microarray binding signal", "setting": "[1]; peptide region: H2A 11-23, peptide modifications: H2AT16ph, binder concentration: 500 nM", "result": "0.00824 ± 0.00034"}, {"measurement": "peptide microarray binding signal", "setting": "[2]; peptide region: H2A 11-23, peptide modifications: H2AT16ph, binder concentration: 10 nM", "result": 0.00364}, {"measurement": "peptide microarray binding signal", "setting": "[2]; peptide region: H2A 11-23, peptide modifications: H2AT16ph, binder concentration: 100 nM", "result": "0.00794 ± 0.00055"}, {"measurement": "peptide microarray binding signal", "setting": "[3]; [7]", "result": "0.000472 ± 1.2e-05"}, {"measurement": "peptide microarray binding signal", "setting": "[3]; [8]", "result": 0.000913}, {"measurement": "peptide microarray binding signal", "setting": "[4]; [7]", "result": "0.000347 ± 7e-06"}, {"measurement": "peptide microarray binding signal", "setting": "[4]; [8]", "result": "0.000807 ± 1.5e-05"}]}, {"binder": "APAPKKGSKKAVT", "note": "[H2B 7-19 A P A P Kac Kac G Sph K K A V T]", "values": [{"measurement": "peptide microarray binding signal", "setting": "[1]; peptide region: H2B 7-19, peptide modifications: H2BK11ac H2BK12ac H2BS14ph, binder concentration: 50 nM", "result": "0.00197 ± 4e-05"}, {"measurement": "peptide microarray binding signal", "setting": "[1]; peptide region: H2B 7-19, peptide modifications: H2BK11ac H2BK12ac H2BS14ph, binder concentration: 500 nM", "result": "0.00252 ± 9e-05"}, {"measurement": "peptide microarray binding signal", "setting": "[2]; peptide region: H2B 7-19, peptide modifications: H2BK11ac H2BK12ac H2BS14ph, binder concentration: 10 nM", "result": "0.0046 ± 0.00019"}, {"measurement": "peptide microarray binding signal", "setting": "[2]; peptide region: H2B 7-19, peptide modifications: H2BK11ac H2BK12ac H2BS14ph, binder concentration: 100 nM", "result": "0.00163 ± 3.3e-05"}, {"measurement": "peptide microarray binding signal", "setting": "[3]; [9]", "result": "0.00215 ± 8.8e-05"}, {"measurement": "peptide microarray binding signal", "setting": "[3]; [10]", "result": "0.000628 ± 6.7e-06"}, {"measurement": "peptide microarray binding signal", "setting": "[4]; [9]", "result": "0.000423 ± 1.8e-05"}, {"measurement": "peptide microarray binding signal", "setting": "[4]; [10]", "result": "0.00075 ± 4e-05"}]}, {"binder": "RAKAKTRSSRAGL", "note": "[H2A 11-23 R A K A Kac Tph R S S R A G L]", "values": [{"measurement": "peptide microarray binding signal", "setting": "[1]; peptide region: H2A 11-23, peptide modifications: H2AK15ac H2AT16ph, binder concentration: 50 nM", "result": "0.006489 ± 4.3e-05"}, {"measurement": "peptide microarray binding signal", "setting": "[1]; peptide region: H2A 11-23, peptide modifications: H2AK15ac H2AT16ph, binder concentration: 500 nM", "result": "0.0117 ± 0.00031"}, {"measurement": "peptide microarray binding signal", "setting": "[2]; peptide region: H2A 11-23, peptide modifications: H2AK15ac H2AT16ph, binder concentration: 10 nM", "result": "0.00722 ± 0.0003"}, {"measurement": "peptide microarray binding signal", "setting": "[2]; peptide region: H2A 11-23, peptide modifications: H2AK15ac H2AT16ph, binder concentration: 100 nM", "result": "0.0188 ± 0.00091"}, {"measurement": "peptide microarray binding signal", "setting": "[3]; [11]", "result": "0.000925 ± 7.2e-05"}, {"measurement": "peptide microarray binding signal", "setting": "[3]; [12]", "result": "0.00103 ± 2.8e-05"}, {"measurement": "peptide microarray binding signal", "setting": "[4]; [11]", "result": "0.000513 ± 2.1e-05"}, {"measurement": "peptide microarray binding signal", "setting": "[4]; [12]", "result": "0.000923 ± 2.5e-05"}]}, {"binder": "RAKAKTRSSRAGL", "note": "[H2A 11-23 R A K A Kac T R S S R A G L]", "values": [{"measurement": "peptide microarray binding signal", "setting": "[1]; peptide region: H2A 11-23, peptide modifications: H2AK15ac, binder concentration: 50 nM", "result": "0.00502 ± 0.00053"}, {"measurement": "peptide microarray binding signal", "setting": "[1]; peptide region: H2A 11-23, peptide modifications: H2AK15ac, binder concentration: 500 nM", "result": "0.00495 ± 0.00038"}, {"measurement": "peptide microarray binding signal", "setting": "[2]; peptide region: H2A 11-23, peptide modifications: H2AK15ac, binder concentration: 10 nM", "result": "0.00388 ± 5.4e-05"}, {"measurement": "peptide microarray binding signal", "setting": "[2]; peptide region: H2A 11-23, peptide modifications: H2AK15ac, binder concentration: 100 nM", "result": "0.0051 ± 0.00094"}, {"measurement": "peptide microarray binding signal", "setting": "[3]; [13]", "result": "0.000321 ± 6.7e-06"}, {"measurement": "peptide microarray binding signal", "setting": "[3]; [14]", "result": "0.00126 ± 4.3e-05"}, {"measurement": "peptide microarray binding signal", "setting": "[4]; [13]", "result": "0.0004228 ± 4.1e-06"}, {"measurement": "peptide microarray binding signal", "setting": "[4]; [14]", "result": "0.00121 ± 4.9e-05"}]}]}
